Drawing on PubChem BioAssay (NCI), this text covers growth for seven compounds.

The panel holds about 83,000 compounds, 20% with a hit somewhere; the sample as a whole holds those more often.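 Growth was measured after 48 h exposure to one concentration of compound in 96-well plates. Values under 10 count as active.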 Unmarked numbers belong to inactive results. Calls of active or inactive are those of the source.

Among the test systems are HCT-15 colon; HT29 colon; SNB-75 CNS; SNB-19 CNS; U251 CNS; PC-3 prostate; SK-MEL-5 melanoma; UACC-62 melanoma; LOX IMVI melanoma; SK-MEL-28 melanoma; SK-MEL-2 melanoma; EKVX NSCLC; SN12C renal; UO-31 renal; TK-10 renal; ACHN renal; CAKI-1 renal; A498 renal; CCRF-CEM leukemia; MOLT-4 leukemia.
Assay in all cases: NCI-60 one-dose screen, 48 h (100 = growth as untreated, 0 = no growth, -100 = all killed)
What all share (details): 10 µM

As for `COc1cc2c3c(n(CCCNCCO)c(=O)c2cc1OC)-c1nc2c(cc1C3=O)OCO2`, the growth with HCT-15 colon is 48.5%; in the experiment on HT29 colon it was 5.98% (active); with SNB-75 CNS, 18.8%; in the experiment with SNB-19 CNS, 13.7%; with U251 CNS, 12.4%; in the experiment with PC-3 prostate it was 27.1%. Also, the growth with SK-MEL-5 melanoma was 30.4%; in the experiment on UACC-62 melanoma, 1.57% (active); in the experiment on LOX IMVI melanoma, -90.8% (active); in the experiment on SK-MEL-28 melanoma it was 72.2%; with SK-MEL-2 melanoma it was 116%; in the experiment on EKVX NSCLC, 79%. Also, the growth in the experiment with SN12C renal was 8.45% (active); in the experiment on UO-31 renal, 24.4%; in the experiment with TK-10 renal, 85.5%; in the experiment with ACHN renal, 2.56% (active); with CAKI-1 renal, 7.66% (active); in the experiment on A498 renal, 69.3%. The growth was 8.64% (active) in the experiment on CCRF-CEM leukemia and -14.4% (active) in the experiment with MOLT-4 leukemia.
Regarding `CN1C(=O)N(C)C2SC(N/N=C/C=C/c3ccccc3)=NC21` (centres undefined), the growth was 37.2% with HCT-15 colon; 73.2% in the experiment with HT29 colon; 89.7% in the experiment on SNB-75 CNS; 72.5% in the experiment on SNB-19 CNS; 79.2% in the experiment with U251 CNS; 75.5% in the experiment on PC-3 prostate. Besides, the growth with SK-MEL-5 melanoma is 57.9%; in the experiment on UACC-62 melanoma, 41.7%; in the experiment on LOX IMVI melanoma, 68.1%; with SK-MEL-28 melanoma, 69.5%; in the experiment with SK-MEL-2 melanoma, 81.9%; with EKVX NSCLC, 86.6%. Besides, the growth with SN12C renal was 85.6%; with UO-31 renal, 58.4%; in the experiment on TK-10 renal, 99.6%; in the experiment with ACHN renal, 92.7%; with CAKI-1 renal, 83.6%; in the experiment on A498 renal, 81.5%. For the same compound, the figures for the growth in the experiment with CCRF-CEM leukemia and in the experiment with MOLT-4 leukemia were 47.5% and 46.7%, respectively.
With `COc1ccc(NC(=O)CSc2nnc(-c3ccc4nc(-c5ccc(Cl)cc5)[nH]c4c3)o2)cc1`, the growth in the experiment with HCT-15 colon was 29.9%; in the experiment on HT29 colon, 34.6%; in the experiment with SNB-75 CNS it was 112%; with SNB-19 CNS, 33.7%; in the experiment with U251 CNS, -15.3% (active); with PC-3 prostate it was 51.9%. The growth in the experiment with SK-MEL-5 melanoma was 16.1%; in the experiment with UACC-62 melanoma, 7.61% (active); with LOX IMVI melanoma it was 16.6%; in the experiment on SK-MEL-28 melanoma, 10.1%; in the experiment on SK-MEL-2 melanoma it was 107%; in the experiment with EKVX NSCLC, 98.8%. In addition, the growth in the experiment with SN12C renal is 29.1%; with UO-31 renal, 63.9%; with TK-10 renal, 121%; in the experiment on ACHN renal, 63.8%; in the experiment with CAKI-1 renal it was 83.6%; in the experiment on A498 renal it was 132%. Besides, the growth in the experiment with CCRF-CEM leukemia is 67.5%; in the experiment with MOLT-4 leukemia it was 30.4%.
Take `COc1ccc(C(=O)NC(=S)N2CCN(c3ncnc4c3cnn4-c3ccccc3)CC2)cc1`: the growth was 42.7% in the experiment on HCT-15 colon; 80.5% in the experiment on HT29 colon; 31.7% in the experiment on SNB-75 CNS; 10.2% in the experiment on SNB-19 CNS; 55.1% in the experiment with U251 CNS; 59% with PC-3 prostate. Moreover, the growth is 71.6% in the experiment with SK-MEL-5 melanoma; 40.8% with UACC-62 melanoma; 62.3% in the experiment with LOX IMVI melanoma; 50% with SK-MEL-28 melanoma; 57.6% in the experiment on SK-MEL-2 melanoma; 81.4% in the experiment on EKVX NSCLC. Moreover, the growth with SN12C renal was 46%; in the experiment with UO-31 renal, 69%; with TK-10 renal it was 101%; in the experiment with ACHN renal it was 64.3%; in the experiment on CAKI-1 renal, 28.1%; in the experiment on A498 renal, 115%. In the experiment on MOLT-4 leukemia, the growth is 58.2%.
With `O=C(NCCCCCCCCCC[P+](c1ccccc1)(c1ccccc1)c1ccccc1)c1ccc(-n2nc(-c3ccccc3O)nc2-c2ccccc2O)cc1`, the growth in the experiment with HCT-15 colon was -90.4% (active); with HT29 colon, -72.9% (active); with SNB-75 CNS, -27.1% (active); in the experiment with SNB-19 CNS it was -93.9% (active); in the experiment on U251 CNS, -50% (active); with PC-3 prostate, -48.3% (active). Also, the growth in the experiment with SK-MEL-5 melanoma was -100% (active); in the experiment with UACC-62 melanoma, -88.9% (active); in the experiment with LOX IMVI melanoma it was -96.9% (active); with SK-MEL-28 melanoma, -93.8% (active); in the experiment with SK-MEL-2 melanoma, -79.6% (active); with EKVX NSCLC, -90% (active). Moreover, the growth was -76.4% (active) in the experiment with SN12C renal; -84.3% (active) in the experiment on UO-31 renal; -91.1% (active) in the experiment on TK-10 renal; -98.6% (active) with ACHN renal; -68.5% (active) in the experiment with CAKI-1 renal; -75.1% (active) in the experiment on A498 renal. For the same compound, the values for the growth in the experiment on CCRF-CEM leukemia and in the experiment on MOLT-4 leukemia were 4.27% (active) and -10.4% (active), respectively.
On to `CCOc1ccc(/C=N/NC(=O)Cn2nc(Cc3ccccc3)c3onc(C)c3c2=O)cc1`, for which the growth is 63.1% in the experiment on HCT-15 colon; 42% with HT29 colon; -23.7% (active) in the experiment with SNB-75 CNS; -3.49% (active) in the experiment on SNB-19 CNS; -21.4% (active) with U251 CNS; 22.5% in the experiment on PC-3 prostate. For the same compound, the growth in the experiment on SK-MEL-5 melanoma was 68.3%; with UACC-62 melanoma, 36.9%; with LOX IMVI melanoma, 14.2%; in the experiment with SK-MEL-28 melanoma it was 54.3%; with SK-MEL-2 melanoma, 3.12% (active); with EKVX NSCLC, 23.9%. For the same compound, the growth with SN12C renal was 8.3% (active); with UO-31 renal, -2.49% (active); in the experiment with TK-10 renal, 25.6%; in the experiment with ACHN renal it was 6.42% (active); in the experiment with CAKI-1 renal, 12%; with A498 renal, -6.43% (active). Moreover, the growth in the experiment with CCRF-CEM leukemia is 86.6%; with MOLT-4 leukemia, 79.6%.
Regarding `N#Cc1ccc(NC(=O)CSc2ccc(-c3ccc(Br)cc3)nn2)cc1`, the growth with HCT-15 colon is 72.7%; in the experiment with HT29 colon it was 84.1%; with SNB-75 CNS, 76%; with SNB-19 CNS, 64%; in the experiment with U251 CNS, 87.7%; with PC-3 prostate it was 58.6%. Besides, the growth was 4.86% (active) in the experiment on SK-MEL-5 melanoma; 29.9% in the experiment with UACC-62 melanoma; 52.8% with LOX IMVI melanoma; 62.4% with SK-MEL-28 melanoma; 57.9% in the experiment with SK-MEL-2 melanoma; 72.4% in the experiment on EKVX NSCLC. For the same compound, the growth in the experiment on SN12C renal was 73.5%; with UO-31 renal it was 54.6%; with TK-10 renal, 103%; with ACHN renal it was 64.5%; in the experiment with CAKI-1 renal it was 67.2%; in the experiment on A498 renal, 89.4%. In addition, the growth in the experiment on CCRF-CEM leukemia was 57.9%; with MOLT-4 leukemia, 42.6%.
